Screening results deposited in PubChem BioAssay by several laboratories.
PfHsp90 set2 = inhibits growth of yeast expressing Plasmodium falciparum Hsp90 | inhibition, % at 9.4 µM | 310,000 compounds, 0.32% hits | AID 504621 | S. cerevisiae expressing PfHsp90, BacTiter-Glo ATP, 48 h; yeast lacking PDR1 and PDR3 efflux regulators;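 active = every replicate shows inhibition above about 80%, whatever the replicate mean, limit read from the data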
tim23-1 inh = tim23-1 yeast growth inhibition; S. cerevisiae tim23-1 growth, BacTiter-Glo luminescence, 24 h; inhibition, % at 20 µM; 330,000 compounds, 1.3% hits; AID 463212;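 active = growth inhibition of the mutant yeast at or above 50%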;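 also: temperature-sensitive mutant grown at 25 °C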
Mot1-301 SUMO = inhibitors of SUMOylation pathway: yeast Mot1-301 growth rescue; 320,000 compounds, 1% hits; growth rescue, % at 18.8 µM; S. cerevisiae Mot1-301 growth rescue, ATP luminescence, 38.5C; percent above DMSO median, 100 means doubled; AID 2716;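 active = every valid replicate shows activation above 250% relative to neutral control wells; inactive = the rest, any valid replicate at or below 250%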
tim10-1 inh = inhibits growth of tim10-1 mutant yeast | AID 463190 | S. cerevisiae tim10-1 ts strain growth, BacTiter-Glo, 24 h | inhibition, % at 20 µM | 330,000 compounds, 2.2% hits;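 active = inhibition of at least 40%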;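 also: mutant grown at 25 °C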
TIM10 inh = growth inhibitors of TIM10 yeast strain; AID 463195; 330,000 compounds, 1.4% hits; S. cerevisiae TIM10 strain growth, BacTiter-Glo luminescence, 24 h; inhibition, % at 10 µM;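 active = inhibition of 40% or more at the single tested concentration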;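 also: wild-type TIM10 isogenic control strain grown at permissive 25 °C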
Mot1 SUMO dose = SUMO pathway inhibitors in yeast Mot1-301 growth; growth activity, percent, % at 42 µM; S. cerevisiae Mot1-301 galactose growth, ATP luminescence, 24 h; -100 = growth of slx-deleted rescue strain; 2,300 tested, under 10 active; shares compounds with Mot1-301 SUMO;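 active = Signal drops as the depositor expects, and the fitted half-maximal dose is no more than ten times the top valid tested dose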;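 also: more negative values mean stronger growth rescue toward the control strain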
tim10-1 confirm = tim10-1 yeast growth inhibition, confirmed; shares compounds with tim10-1 inh; S. cerevisiae tim10-1 ts strain growth, BacTiter-Glo, 24 h; inhibition, % at 20 µM; 7,400 compounds, 56% hits;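 active = inhibition of yeast growth at or above a set limit in either of two repeat tests at 20 µM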;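 also: tim10-1 mutant grown at permissive 25 °C to find synthetic lethal compounds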
Each line names hits and unclear results; the compound was inactive in the other large screens (follow-up assays come after a bar, where shown). The list is not random: actives were taken first. Their share in the collection is about 4.4%.

CC1N(C(=O)N(C)C)CCN1S(=O)(=O)c1ccccc1 (centres undefined)	none
CCOc1ccc(CNCCN2CCCC2)cc1	none
CCCCN(C(=O)CSc1nc2ccccc2n1CC)C1CCS(=O)(=O)C1 (centres undefined)	none
CCn1c(-c2ccccc2)c(C(=O)CC#N)c2ccccc21	Mot1-301 SUMO 373, tim10-1 inh 42 | Mot1 SUMO dose inactive | tim10-1 confirm 30
C/C(=N\NC(=O)c1cccs1)c1c(O)cc(C)oc1=O	none
CC(=O)NCCc1nc2cc(NC(=O)c3ccc(F)cc3)ccc2n1C	Mot1-301 SUMO 741 | Mot1 SUMO dose inactive
COC(=O)C1(Cc2cc(-c3ccccc3)no2)CCN(C(=O)OC(C)(C)C)CC1	Mot1-301 SUMO active, tim10-1 inh 43 | Mot1 SUMO dose inactive | tim10-1 confirm 34
COc1ccc(C(=O)NCC(=O)Nc2ccccc2)cc1OC	Mot1-301 SUMO 449 | Mot1 SUMO dose inactive
CCn1c(C)csc1=NC(=O)c1ccccc1	none
O=C(COC(=O)c1ccc2c(c1)S(=O)(=O)N=C1CCCCCN12)NCc1cccs1	none
COCCN(Cc1nc(C(c2ccccc2)c2ccccc2)no1)C(C)C	none
Cn1c(CC(=O)NNC(=O)c2ccccc2[N+](=O)[O-])nc2ccccc21	none (no result: Mot1-301 SUMO)
Cc1cccc(/C=N/NC(=O)Cc2cccs2)c1	Mot1-301 SUMO 908 | Mot1 SUMO dose inactive
COc1ccccc1N1CCN(C(=O)c2ccc(-c3ccccc3)cc2)CC1	Mot1-301 SUMO active, tim10-1 inh 41 | Mot1 SUMO dose inactive | tim10-1 confirm inactive
COc1ccc(NC(=O)CO/N=C/C(=O)Nc2ccccc2C)c([N+](=O)[O-])c1	none
C/C(=N\O)C(=O)Nc1ccccc1	none
CCCCCCC1C(C#N)=C(N)OC2=C1C(=O)CC(C)(C)C2 (centres undefined)	none
O=C1NC2=C(C(=O)CCC2)C(c2cccc([N+](=O)[O-])c2)N1 (centres undefined)	none (no result: Mot1-301 SUMO)
Nc1ccc(C(=O)c2cccs2)cc1[N+](=O)[O-]	none
COc1ccc(C(=O)Nc2ccccc2N2CCN(C(=O)c3ccccc3)CC2)cc1Br	none
O=C(NC1=NCCS1)c1ccc(F)c(S(=O)(=O)N2CCOCC2)c1	none
COc1cccc(Nc2nc(C)nc3c2oc2ccccc23)c1	Mot1-301 SUMO 451, tim10-1 inh 43 | Mot1 SUMO dose inactive | tim10-1 confirm inactive
COc1ccc(C(=O)O/N=C(\N)c2ccccc2)cc1OC	Mot1-301 SUMO 380, tim10-1 inh 51 | Mot1 SUMO dose inactive | tim10-1 confirm 53
CC(C)C[C@H]1CN=C(Nc2ccccc2)N1CCC1CCCC1	none
CCOc1ccc(S(=O)(=O)N2CCN(CC(O)COc3cccc([N+](=O)[O-])c3)CC2)cc1 (centres undefined)	Mot1-301 SUMO 588, tim10-1 inh 44 | Mot1 SUMO dose inactive | tim10-1 confirm inactive
CCc1ccc(-n2c(Cc3ccccc3)n[nH]c2=S)cc1	Mot1-301 SUMO 889, tim10-1 inh 48 (no result: PfHsp90 set2) | Mot1 SUMO dose inactive | tim10-1 confirm inactive
NC(=O)C1CCN(C2CC(=O)N(c3ccc(F)c(Cl)c3)C2=O)CC1 (centres undefined)	PfHsp90 set2 104, Mot1-301 SUMO 649, tim10-1 inh 53 | Mot1 SUMO dose inactive | tim10-1 confirm 50
Cc1ccc(S(=O)(=O)NC2CCCCC2)cc1	none
CC(C)(C)c1ccc(S(=O)(=O)NCc2ccccn2)cc1	none
CC(CNS(=O)(=O)c1ccccc1)(c1ccccc1)N1CCCCC1 (centres undefined)	none
CCOC(=O)C1CCCN(C(=O)/C=C/c2ccc(Cl)cc2)C1 (centres undefined)	Mot1-301 SUMO 420, tim10-1 inh 41 | Mot1 SUMO dose inactive | tim10-1 confirm inactive
Cc1nn(C(C)(C)C)c(OC(=O)c2ccc3c(c2)OCO3)c1S(=O)(=O)c1ccccc1	Mot1-301 SUMO active, tim10-1 inh 46 | Mot1 SUMO dose inactive | tim10-1 confirm 35
O=C(NC(=S)Nc1ccccc1N1CCCC1)c1ccc([N+](=O)[O-])cc1	Mot1-301 SUMO 407, tim10-1 inh 57 | Mot1 SUMO dose inactive | tim10-1 confirm 42
CCC(=O)N1c2ccc(S(=O)(=O)N3CCN(c4ccc([N+](=O)[O-])cc4)CC3)cc2CC1C (centres undefined)	Mot1-301 SUMO 456 | Mot1 SUMO dose inactive
CCOC(=O)Oc1ccc2oc(=O)cc(C)c2c1	none (no result: PfHsp90 set2)
COC(=O)c1sc(NC(=O)c2ccc(Cn3cc(Cl)cn3)o2)c(C#N)c1C	Mot1-301 SUMO active, tim10-1 inh 44 | Mot1 SUMO dose inactive | tim10-1 confirm 30
O=C(C1CCN(C2CC(=O)N(c3cccc(Cl)c3)C2=O)CC1)N1CCCC1 (centres undefined)	PfHsp90 set2 106, Mot1-301 SUMO 417, tim10-1 inh 55 | Mot1 SUMO dose inactive | tim10-1 confirm 47
CC(OC(=O)C1CC1)C(=O)Nc1ncc(Cl)cc1Cl (centres undefined)	none
O=C1C2C(c3ccccc3)CC=CC2[C@H](c2ccc3ccccc3c2)N1Cc1ccccc1 (some centres undefined)	Mot1-301 SUMO 508, tim10-1 inh 46 | Mot1 SUMO dose inactive | tim10-1 confirm 38
O=C1C(Nc2ccc(O)cc2)=C/C(=N/S(=O)(=O)c2cccs2)c2ccccc21	none (no result: tim23-1 inh, Mot1-301 SUMO, tim10-1 inh, TIM10 inh)
COc1ccc(N=c2cc(-c3ccc(O)cc3)oc3ccccc23)cc1	none
Cc1cc(NC(=O)c2ccc(N3C(=O)C4C5C=CC(C5)C4C3=O)cc2)no1 (centres undefined)	none
COc1ccc(CN(C)C(=O)C(Cc2ccccc2)NC(=O)c2ccccc2)c(OC)c1 (centres undefined)	none (no result: Mot1-301 SUMO)
N#CCSc1nc2c(c(C3CC=CCC3)c1C#N)CCC2 (centres undefined)	Mot1-301 SUMO active, tim10-1 inh 47 | Mot1 SUMO dose inactive | tim10-1 confirm 35
CSc1ccc(Cl)c(C(=O)NNC(=O)c2cccs2)c1	none
COc1ccccc1NC(=O)NCCc1c[nH]c2ccccc12	Mot1-301 SUMO 840 | Mot1 SUMO dose inactive
FC(F)(F)c1nnc(-c2ccccc2)nc1Oc1ccc(Cl)cc1Cl	Mot1-301 SUMO 739, tim10-1 inh 51 | Mot1 SUMO dose inactive | tim10-1 confirm 47
CCC1(c2ccccc2)NC(=O)N(CC(=O)N(C)CC(=O)Nc2c(C)cccc2C)C1=O (centres undefined)	none
COc1cc2c(cc1OC)CN(C(=O)c1cc(S(=O)(=O)N3CCOCC3)ccc1C)CC2	none (no result: PfHsp90 set2)
COc1cc(C=NO)nc(-c2ccccn2)c1	PfHsp90 set2 98 (no result: tim23-1 inh, Mot1-301 SUMO, tim10-1 inh, TIM10 inh)
